According to PubChem BioAssay (NCATS):
Inconclusive results are not listed. Entries that show only a call come without a potency. Active and inactive are the calls of the source. Calls come from the whole dose curve; as a rule, active = well fitted inhibition curve with a large enough effect; inconclusive = small, poorly fitted or top-dose-only effect; inactive = flat fitted curve, though single readings scatter.

system: CRL-7250; test: qHTS assay to identify novel small-molecules to repurpose for Merkel cell carcinoma treatment (AID 1296009); details: MCC and control cell lines, CellTiter-Glo viability, 72 h; series mostly up to 92 µM; note: nearly all actives have a fitted effect of over 60% in size
Procedure, shortened: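 After compound transfer in DMSO, plates were kept 72 hr at 37 degree celsius. Luminescent ATP signal from CellTiter-Glo served as viability measure, normalized against DMSO and no-cell controls.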

Row | SMILES | Potency | outcome
1 | C=C1C(=O)OC2/C=C(\C)CC/C=C(\C(=O)O)CC/C=C(\C)CCC12 (centres undefined) | inactive | 
2 | C[C@H]1CC[C@@]2(OC1)O[C@H]1CC3C4CC[C@H]5C[C@@H](O)CC[C@]5(C)C4=CC(=O)[C@]3(C)[C@H]1[C@@H]2C (some centres undefined) | inactive | 
3 | CC(C)=CCCC1(C)Oc2cc3c(c4c2C2C(O4)C(C)(O)CCC21)CN(C(CCC(=O)O)C(=O)O)C3=O (centres undefined) | inactive | 
4 | OC[C@H]1O[C@@H](OC[C@H]2O[C@@H](OCc3ccccc3)[C@H](O)[C@@H](O)[C@@H]2O)[C@H](O)[C@@H](O)[C@@H]1O | inactive | 
5 | CC(=O)O[C@]1(C(C)=O)CC[C@H]2[C@@H]3CCC4=CC(=O)CCC4=C3[C@@H](c3ccc(N(C)C)cc3)C[C@@]21C | inactive | 
6 | CC(C)CC(=O)n1cc(C(N)=O)c(=O)cc1C(O)c1ccccc1 (centres undefined) | inactive | 
7 | c1nc(NC2CCCCCC2)c2cc(CNC[C@H]3CCCO3)sc2n1 | inactive | 
8 | Fc1ccc(-c2nc(C3CCNCC3)sc2-c2ccnc(NC3CC3)n2)cc1 | inactive | 
9 | CN(C)CCn1cc(S(=O)(=O)c2cccc(F)c2)c2cccnc21 | inactive | 
10 | CC1=CC(=O)CC(C)(C)C1(O)CCC(C)O (centres undefined) | inactive | 
11 | Cc1ncc([N+](=O)[O-])n1C[C@H](O)CN1CCOCC1 | inactive | 
12 | C[C@@H]1C(=O)O[C@H]2[C@H]1CC[C@@]1(C)C(=O)C=C[C@](C)(O)[C@H]21 | inactive | 
13 | C=C(CO)C(=O)O[C@H]1C[C@@]23O[C@@H]2CC/C(=C/[C@H]2OC(=O)C(=C)[C@H]12)CO[C@H]3O | inactive | 
14 | CC(C)c1cc2c(c(O)c1O[C@@H]1O[C@H](CO)[C@@H](O)[C@H](O)[C@H]1O)CC1(O)CCC(O)C(C)(C)C1CC2 (some centres undefined) | inactive | 
15 | COc1cc2c(cc1OC)CC(=O)N(CCCNC[C@H]1Cc3cc(OC)c(OC)cc31)CC2 | inactive | 
16 | C=C[C@H]1CN2CC[C@H]1C[C@@H]2C(O)c1ccnc2ccc(OC)cc12 (some centres undefined) | inactive | 
17 | OC[C@H]1O[C@@H](Oc2ccc(O)c3cccc(O)c23)[C@H](O)[C@@H](O)[C@@H]1O | inactive | 

Row | SMILES | Potency | outcome
18 | CO[C@@H]1CC[C@H](OC[C@]2(COC(=O)c3ccc(C)[nH]3)[C@H](OC(C)=O)CC[C@@]3(C)[C@@H]4CC=C(C)[C@@H](C5=C(O)C(=O)OC5O)[C@]4(C)CC[C@@H]32)O[C@H]1C (some centres undefined) | inactive | 
19 | CC1=C2CC(=O)C(C)CC/C=C(\C)CC2OC1=O (centres undefined) | inactive | 
20 | COc1ccc(C)c2sc(NC(=O)c3ccncc3)nc12 | inactive | 
21 | CC1C(O)C(O)C2C(C(=O)OCCc3ccc(O)cc3)=COC(O[C@@H]3O[C@H](CO)[C@@H](O)[C@H](O)[C@H]3O)C12 (some centres undefined) | inactive | 
22 | CCOc1nc2c(N)ncnc2n1CC | inactive | 
23 | C[C@@H](NC(=O)C(=O)c1c[nH]c2ccc([N+](=O)[O-])cc12)c1ccccc1 | inactive | 
24 | COC1CC(O[C@H]2CC[C@@]3(C)C(=CC[C@]4(O)C3[C@H](OC(C)=O)[C@@H](OC(=O)c3ccccc3)[C@]3(C)[C@@H](C(C)=O)CC[C@@]34O)C2)OC(C)C1OC1CC(OC)C(OC2CC(OC)C(OC3OC(C)C(OC4OC(CO)C(O)C(O)C4O)C(OC)C3O)C(C)O2)C(C)O1 (some centres undefined) |  | inactive [at 9.27 µM]
25 | Cc1ncc(Cl)cc1NCc1ccc(C(=O)NC(CC2CCCC2)C(=O)NC2CC2)s1 (centres undefined) | inactive | 
26 | CCC/C=C1\OC(=O)C2=C1CCC(O)C2O (centres undefined) | inactive | 
27 | NC[C@@H]1O[C@@H](O[C@@H]2[C@@H](O[C@@H]3O[C@H](CO)[C@@H](O)[C@H]3O)[C@H](O)[C@@H](N)C[C@H]2N)[C@@H](N)[C@H](O)[C@H]1O |  | inactive [at 9.27 µM]
28 | CC1(C)O[C@H]2CC(=O)OC[C@@]23C1=C(O)C(=O)[C@]1(C)C3CC[C@@]2(C)[C@H](c3ccoc3)OC(=O)[C@H]3O[C@]321 (some centres undefined) | inactive | 
29 | C=C1C(=O)OC[C@H]2C(C(=O)O)=CC3CC(C)(C)C[C@@]132 (some centres undefined) | inactive | 
30 | CC1CC2OCC3(O)CCC(O)C(C14CC(c1ccoc1)OC4=O)C23CO (centres undefined) | inactive | 
31 | N#Cc1ccc(COC[C@H]2O[C@@H](n3c(NCc4ccc(Cl)c(Cl)c4)nc4c(N)ncnc43)[C@H](O)[C@@H]2O)cc1 | inactive | 
32 | CC(O)CCC1C(CO[C@@H]2O[C@H](CO)[C@@H](O)[C@H](O)[C@H]2O)CC(O)CC1(C)C (some centres undefined) | inactive | 
33 | CCOC(=O)c1cc(C#N)c(N2CCC(C(=O)NS(=O)(=O)Cc3ccccc3)CC2)nc1C | inactive | 
34 | CCCCCOC(=O)Nc1nc(=O)n(C2O[C@H](C)[C@@H](O)[C@H]2O)cc1F (some centres undefined) | inactive | 
